# Measured values published in PubChem BioAssay.
# Values joined by “and” are separate entries in the source; they are usually repeats but may differ in a detail not shown here. Equal values may be shown once. For part of these data: Results with a measured potency or affinity are listed apart. Active and inactive are the calls of the source. Cut-off read from the data, not from the text of the source, unless noted: active = parasite load remaining mostly below about 12% (no sharp cut-off); inactive = mostly above about 10%.
# Experiments:
# [1] = polyglutamine-triggered caspase-3 activation inhibitors, cell-based (AID 1583); conditions: polyglutamine-induced caspase-3 activation, cell assay; stronger effect = higher value;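 tested at 10 µM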
# [2] = suppressors of polyQ aggregation in yeast, 75Q-TubU reporter (AID 1593); conditions: Yeast 75Q polyglutamine aggregation reporter
# [3] = rescue of polyQ-huntingtin neuronal dysfunction in worms, whole organism, C. elegans mechanosensory neurons, N-terminal huntingtin (AID 1599); conditions: touch response, stronger effect = higher value
# [4] = inhibitors of mitochondrial cytochrome c release, biochemical, purified mitochondria (AID 1603); conditions: stronger effect = lower value;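 note: mouse liver mitochondria challenged with calcium chloride; signal normalized to the plate average as 100%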
# [5] = inhibitors of polyQ protein aggregation (AID 1604); conditions: polyglutamine-induced protein aggregation inhibition assay; stronger effect = higher value; tested at 2.5 µM
# [6] = enhancers of glutamate uptake in motor neurons, MN-1 cell line (AID 1612); conditions: MN-1 motor neuron cells, stronger effect = higher value;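 note: tested at 1 µM final; 0% = mean of DMSO vehicle wells on each plate; positive means more glutamate uptake than control and negative means less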
# [7] = reducers of polyQ inclusions in PC12 cells, cell-based, NGF-treated PC12, GFPQ80 (AID 1614); conditions: PC12 NGF-treated GFP-polyQ80 inclusion reduction;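 note: lower means fewer inclusions and 0 means no inclusions at all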
# [8] = suppressors of polyglutamine aggregation in yeast, 75Q-TubH (AID 1616); conditions: S. cerevisiae 75Q-TubH polyglutamine aggregation suppression; stronger effect = higher value
# [9] = circadian clock period modulators, cell-based, LOPAC library, luminescence reporter (AID 2774; call rule not given here;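 note: values are relative to mean of DMSO wells on each plate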); conditions: circadian reporter cells, at 7 µM, actives lie on both sides
# [10] = liver-stage malaria parasite growth inhibition, primary screen, cell-based, HepG2, luciferase luminescence, HepG2 viability (AID 624349);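 note: 100% = mean of DMSO negative control wells on the same plate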; conditions: P. berghei liver stage in HepG2, luciferase luminescence, concentration not given here; parasite load remaining: stronger effect = lower value; viability: measured here: HepG2 viability without parasites
# [11] = biological target: 6-phosphogluconate dehydrogenase, decarboxylating (Homo sapiens) (UniProt P52209); test: 6PGD enzyme inhibitors, primary screen, biochemical, human, recombinant enzyme, NADPH absorbance (AID 1159550;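 active = at least 20% inhibition of 6-phosphogluconate dehydrogenase activity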); conditions: recombinant 6PGD, NADPH absorbance 341 nm; at 10 µM; stronger effect = higher value
# Sequence of 6-phosphogluconate dehydrogenase, decarboxylating (Homo sapiens) (P52209 whole entry, looked up): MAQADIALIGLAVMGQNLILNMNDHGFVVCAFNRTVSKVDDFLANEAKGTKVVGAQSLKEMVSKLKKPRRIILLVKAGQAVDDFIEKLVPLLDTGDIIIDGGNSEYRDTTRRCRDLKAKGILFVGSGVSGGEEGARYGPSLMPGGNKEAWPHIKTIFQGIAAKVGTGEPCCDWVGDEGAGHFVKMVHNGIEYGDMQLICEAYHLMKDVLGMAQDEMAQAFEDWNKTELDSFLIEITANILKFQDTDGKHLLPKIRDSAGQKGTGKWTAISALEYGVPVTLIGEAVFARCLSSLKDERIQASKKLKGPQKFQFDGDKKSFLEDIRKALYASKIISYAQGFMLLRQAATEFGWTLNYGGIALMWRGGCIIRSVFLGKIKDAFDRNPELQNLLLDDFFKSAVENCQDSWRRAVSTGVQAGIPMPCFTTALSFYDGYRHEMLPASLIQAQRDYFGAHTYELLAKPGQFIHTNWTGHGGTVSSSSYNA
# [12] = differential killing of epithelial or mesenchymal cells, primary screen, imaging, PC-3E GFP, TEM4-18 mCherry, co-culture (AID 1345086;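 active = compounds killing one labelled cell type while sparing the other, by normalised counts and ratio limits, not self-fluorescent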;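 for all read-outs here: cells exposed to compound for 72 h before imaging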;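 for red/green cell ratio (normalised): normalised mesenchymal count divided by normalised epithelial count so high means epithelial killing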); conditions: imaging cell counts, at 1 µM; for red/green cell ratio (normalised): actives lie on both sides, counts scaled to control wells, 1 = unselective
# [13] = sensitizers of A549 cells to miR-34 induction, primary screen, imaging, A549 dox-inducible miR-34, nuclei and caspase counts (AID 1347080;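 active = compounds whose cell count with miR-34 switched on is under 0.7 times the count with it off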); conditions: A549 miR-34 inducible, Hoechst nuclei count, 48 h
# [14] = phospholipid biosynthesis inhibitors in animal cells, primary screen, cell-based, LOPAC library, screen 4 (AID 1347384; call rule not given here); conditions: phospholipid biosynthesis inhibition screen, at 10 µM
# [15] = biological target: Mitogen-activated protein kinase 7 (Homo sapiens) (UniProt Q13164); test: ERK5 transactivation activators in reporter cells, primary screen, cell-based, HTS (AID 1508626;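 active = luciferase signal above three times the same-plate solvent-only control wells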;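 note: luciferase driven by Gal4-ERK5 fusion binding five Gal4 sites before minimal TATA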); conditions: HeLa Gal4-ERK5 transactivation, 18 h, at 5 µM, stronger effect = higher value
# Sequence of Mitogen-activated protein kinase 7 (Homo sapiens) (Q13164 whole entry, looked up, the tested form may be a part): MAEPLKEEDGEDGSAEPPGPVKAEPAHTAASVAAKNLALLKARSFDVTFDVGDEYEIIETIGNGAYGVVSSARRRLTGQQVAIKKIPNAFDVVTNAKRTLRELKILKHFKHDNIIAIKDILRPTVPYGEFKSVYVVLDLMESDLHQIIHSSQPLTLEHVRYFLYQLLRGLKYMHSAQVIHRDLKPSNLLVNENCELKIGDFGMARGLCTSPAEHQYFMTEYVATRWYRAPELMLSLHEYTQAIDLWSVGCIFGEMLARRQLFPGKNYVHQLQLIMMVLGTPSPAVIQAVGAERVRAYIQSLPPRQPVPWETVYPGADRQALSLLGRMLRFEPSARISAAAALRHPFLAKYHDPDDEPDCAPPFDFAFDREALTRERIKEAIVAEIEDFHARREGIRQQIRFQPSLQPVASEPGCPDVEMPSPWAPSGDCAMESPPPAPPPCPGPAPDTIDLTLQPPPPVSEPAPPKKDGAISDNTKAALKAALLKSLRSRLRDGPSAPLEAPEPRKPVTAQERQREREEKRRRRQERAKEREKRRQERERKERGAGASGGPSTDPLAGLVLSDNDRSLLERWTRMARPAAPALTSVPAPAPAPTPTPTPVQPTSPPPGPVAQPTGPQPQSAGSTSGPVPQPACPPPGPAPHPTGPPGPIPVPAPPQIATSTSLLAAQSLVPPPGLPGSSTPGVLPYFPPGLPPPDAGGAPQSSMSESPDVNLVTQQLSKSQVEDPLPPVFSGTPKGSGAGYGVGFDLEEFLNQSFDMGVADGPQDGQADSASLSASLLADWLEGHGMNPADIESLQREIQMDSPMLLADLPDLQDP
# [16] = viability rescue of complex I mutant cybrids, primary screen, cell-based, galactose medium, ATP luminescence (AID 1645843;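 active = z-score of at least 1.8 in each of two replicates, scored against plate mean and spread of sample wells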;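 note: positive z means more ATP and so rescue of galactose-driven cybrid death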); conditions: complex I mutant cybrid cells, 72 h, stronger effect = higher value
# [17] = hESC survival regulators, cell-based (AID 493140; call rule not given here;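 note: cells exposed to compounds for four days before counting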); conditions: human embryonic stem cell survival screen; stronger effect = higher value
# [18] = survival rescue of mitochondrial mutant cells in low glucose, primary screen, MELAS cybrids, Rieske KO mouse fibroblasts, CellTiter-Glo (AID 1508586;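 active = mean z-score across replicates of 1.96 or higher in either the MELAS or the Rieske mutant cell line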;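 note: z relative to plate mean and SD of compound and empty wells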)
# [19] = biological target: NAD(+) hydrolase SARM1 (Homo sapiens) (UniProt Q6SZW1); test: SARM1 TIR NADase inhibitors, cell lysate, NAD-Glo luminescence (AID 1508614;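 active = compound whose remaining NAD level is above about 45 nM, limit read from the data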;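 note: higher remaining NAD means stronger inhibition of SARM1 NADase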); conditions: SAM-TIR HEK293T lysate NADase, at 1 µM, stronger effect = higher value
# Sequence of NAD(+) hydrolase SARM1 (Homo sapiens) (Q6SZW1 whole entry, looked up): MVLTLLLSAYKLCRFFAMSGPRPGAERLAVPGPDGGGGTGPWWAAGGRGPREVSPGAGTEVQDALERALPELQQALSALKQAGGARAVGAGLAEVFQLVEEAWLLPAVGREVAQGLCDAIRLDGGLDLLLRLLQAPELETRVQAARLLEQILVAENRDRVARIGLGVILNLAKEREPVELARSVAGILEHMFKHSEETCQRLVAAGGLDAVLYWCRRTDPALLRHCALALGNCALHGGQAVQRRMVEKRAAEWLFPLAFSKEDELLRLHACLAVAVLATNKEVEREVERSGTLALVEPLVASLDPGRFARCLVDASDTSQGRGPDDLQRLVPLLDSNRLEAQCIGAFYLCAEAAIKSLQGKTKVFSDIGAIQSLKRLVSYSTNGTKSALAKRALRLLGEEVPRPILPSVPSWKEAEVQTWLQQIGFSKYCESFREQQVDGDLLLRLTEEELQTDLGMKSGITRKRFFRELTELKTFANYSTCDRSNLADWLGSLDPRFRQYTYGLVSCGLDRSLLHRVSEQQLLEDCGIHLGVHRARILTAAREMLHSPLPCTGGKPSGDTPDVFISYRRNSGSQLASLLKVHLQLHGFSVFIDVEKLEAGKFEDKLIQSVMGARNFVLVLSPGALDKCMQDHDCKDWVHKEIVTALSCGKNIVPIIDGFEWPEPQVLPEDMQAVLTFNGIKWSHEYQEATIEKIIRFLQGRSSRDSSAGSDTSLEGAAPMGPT
# [20] = measured here: epithelial PC-3E GFP cell survival
# [21] = measured here: mesenchymal TEM4-18 mCherry cell survival
# [22] = stronger effect = lower value, cell number ratio, induced over uninduced
# [23] = measured here: relative caspase fold change +Dox/-Dox
# [24] = measured here: total cells with miR-34 induction, stronger effect = lower value
# [25] = measured here: total cells without miR-34 induction
# [26] = MELAS cybrid survival, CellTiter-Glo 48 h, stronger effect = higher value
# [27] = Rieske KO mouse fibroblast survival, CellTiter-Glo 72 h
smiles,measurement,setting,value
CN[C@H](CC(=O)O)C(=O)O,inhibition,[1],0.95%
same,score,[2],1.4
same,rescue above control,[3],-9
same,cytochrome c release ratio,[4],0.78
same,inhibition of aggregation,[5],80.3%
same,glutamate uptake change,[6],-1.67%
same,inclusion score,[7],2
same,aggregation suppression score,[8],1.66
same,period change,[9],-0.09 h (inactive)
same,parasite load remaining,[10],161% (inactive)
same,viability,[10],83.1%
same,inhibition,[11],6.3% (inactive)
same,red/green cell ratio (normalised),[12],1.02 (inactive)
same,normalised cell number,[12]; [20],1.12
same,normalised cell number,[12]; [21],1.15
same,fold change,[13]; [22],1.06 (inactive)
same,fold change,[13]; [23],0.738
same,cell count,[13]; [24],10900
same,cell count,[13]; [25],10300
same,outcome,[14],inactive
same,luciferase signal,[15],56 AU (inactive)
same,z-score,[16],0.495 (inactive)
O=C1OC(=O)C2C3CCC(O3)C12 (configuration not stated),period change,[9],-0.06 h (inactive)
same,inhibition,[11],14.8% (inactive)
same,red/green cell ratio (normalised),[12],0.77 (inactive)
same,normalised cell number,[12]; [20],1.38
same,normalised cell number,[12]; [21],1.06
same,fold change,[13]; [22],1.08 (inactive)
same,fold change,[13]; [23],0.974
same,cell count,[13]; [24],8750
same,cell count,[13]; [25],8080
same,outcome,[14],inactive
same,luciferase signal,[15],52 AU (inactive)
same,z-score,[16],-0.385 (inactive)
NC(N)=NCCCCN=C(N)N,inhibition,[1],0.26%
same,score,[2],1.07
same,rescue above control,[3],-1.01
same,cytochrome c release ratio,[4],1.43
same,inhibition of aggregation,[5],83.3%
same,glutamate uptake change,[6],11.5%
same,inclusion score,[7],2
same,aggregation suppression score,[8],1.37
same,period change,[9],0.195 h (inactive)
same,survival,[17],5.58 (inactive)
same,parasite load remaining,[10],111% (inactive)
same,viability,[10],108%
same,inhibition,[11],-2.55% (inactive)
same,red/green cell ratio (normalised),[12],0.92 (inactive)
same,normalised cell number,[12]; [20],1.06
same,normalised cell number,[12]; [21],0.97
same,fold change,[13]; [22],0.968 (inactive) and 0.866 (inactive)
same,fold change,[13]; [23],0.983 and 0.933
same,cell count,[13]; [24],9930 and 7710
same,cell count,[13]; [25],10300 and 8910
same,outcome,[14],inactive
same,luciferase signal,[15],52 AU (inactive)
same,z-score,[16],0.645 (inactive)
C1N2CN3CN1CN(C2)C3,inhibition,[1],10.1%
same,score,[2],0.91
same,rescue above control,[3],-6.88
same,cytochrome c release ratio,[4],1.01
same,inhibition of aggregation,[5],27.8%
same,glutamate uptake change,[6],-31.9%
same,inclusion score,[7],2
same,aggregation suppression score,[8],0.744
same,parasite load remaining,[10],80.4% (inactive) and 31.8% (inactive)
same,viability,[10],76.7% and 89.4%
same,inhibition,[11],6.67% (inactive)
same,red/green cell ratio (normalised),[12],1 (inactive)
same,normalised cell number,[12]; [20],1.13
same,normalised cell number,[12]; [21],1.13
same,fold change,[13]; [22],0.9 (inactive) and 0.915 (inactive)
same,fold change,[13]; [23],0.914 and 0.53
same,cell count,[13]; [24],8000 and 12000
same,cell count,[13]; [25],8890 and 13100
same,z-score,[18]; [26],-0.156 (inactive) and 0.632 (inactive)
same,z-score,[18]; [27],-0.286 and -0.336
same,remaining NAD,[19],10 nM (inactive)
same,luciferase signal,[15],64 AU (inactive)
CC(=O)N1CCN(c2ccc(OCC3CO[C@](Cn4ccnc4)(c4ccc(Cl)cc4Cl)O3)cc2)CC1 (some centres not stated),inhibition,[1],-4.16%
same,score,[2],0.15
same,rescue above control,[3],0.92
same,cytochrome c release ratio,[4],1.8
same,inhibition of aggregation,[5],88.5%
same,glutamate uptake change,[6],-8.61%
same,aggregation suppression score,[8],0.126
same,parasite load remaining,[10],15.3% (inactive) and 4.75% (inactive)
same,viability,[10],65.5% and 60%
same,inhibition,[11],-8.94% (inactive)
same,red/green cell ratio (normalised),[12],0.9 (inactive)
same,normalised cell number,[12]; [20],0.95
same,normalised cell number,[12]; [21],0.85
same,fold change,[13]; [22],1 (inactive) and 1.02 (inactive) and 0.954 (inactive)
same,fold change,[13]; [23],2.72 and 0.263 and 1.79
same,cell count,[13]; [24],7410 and 7100 and 8230
same,cell count,[13]; [25],7380 and 6960 and 8630
same,z-score,[18]; [26],-0.501 (inactive)
same,z-score,[18]; [27],-0.0671
same,z-score,[16],-0.8 (inactive)
COc1cc2c(cc1OC)-c1cc3ccc(OC)c(OC)c3c[n+]1CC2,survival,[17],1.83 (inactive)
same,parasite load remaining,[10],110% (inactive) and 92.2% (inactive) and 65.3% (inactive)
same,viability,[10],114% and 73.3% and 79.6%
same,inhibition,[11],-0.646% (inactive) and 1.04% (inactive)
same,red/green cell ratio (normalised),[12],0.85 (inactive) and 0.9 (inactive)
same,normalised cell number,[12]; [20],1.04 and 1.09
same,normalised cell number,[12]; [21],0.88 and 0.98
same,fold change,[13]; [22],0.898 (inactive) and 1 (inactive)
same,fold change,[13]; [23],1.49 and 0.581
same,cell count,[13]; [24],8980 and 7680
same,cell count,[13]; [25],9990 and 7660
same,z-score,[18]; [26],-0.0781 (inactive)
same,z-score,[18]; [27],0.0197
same,luciferase signal,[15],352 AU (active)
N[C@@H](Cc1cc(I)c(Oc2ccc(O)c(I)c2)c(I)c1)C(=O)O,survival,[17],4.58 (inactive)
same,parasite load remaining,[10],78.5% (inactive) and 158% (inactive) and 41% (inactive)
same,viability,[10],96% and 73% and 101%
same,inhibition,[11],0.697% (inactive)
same,red/green cell ratio (normalised),[12],1.24 (inactive)
same,normalised cell number,[12]; [20],0.91
same,normalised cell number,[12]; [21],1.14
same,fold change,[13]; [22],0.925 (inactive) and 0.987 (inactive)
same,fold change,[13]; [23],0.994 and 1.44
same,cell count,[13]; [24],10000 and 11900
same,cell count,[13]; [25],10800 and 12100
same,z-score,[18]; [26],-0.576 (inactive)
same,z-score,[18]; [27],-1.73
same,remaining NAD,[19],10 nM (inactive)
same,luciferase signal,[15],80 AU (inactive)
Cc1cc(C(C)(C)CC(C)(C)C)ccc1OCCOCC[N+](C)(C)Cc1ccccc1,inhibition,[1],-7.8%
same,score,[2],-0.1
same,rescue above control,[3],0
same,cytochrome c release ratio,[4],6.77
same,inhibition of aggregation,[5],63.9%
same,glutamate uptake change,[6],10.8%
same,aggregation suppression score,[8],-0.0187
same,survival,[17],0.167 (inactive)
same,parasite load remaining,[10],26.8% (inactive) and 101% (inactive) and 11.6% (inactive)
same,viability,[10],87.1% and 82% and 145%
same,inhibition,[11],18.8% (inactive)
same,red/green cell ratio (normalised),[12],1.11 (inactive)
same,normalised cell number,[12]; [20],0.89
same,normalised cell number,[12]; [21],0.98
same,fold change,[13]; [22],0.811 (inactive) and 0.9 (inactive)
same,fold change,[13]; [23],1.18 and 1.77
same,cell count,[13]; [24],1940 and 8590
same,cell count,[13]; [25],2400 and 9540
same,z-score,[18]; [26],-1.41
same,z-score,[18]; [27],2.46
same,remaining NAD,[19],10 nM (inactive)
same,luciferase signal,[15],116 AU (inactive)
CC1(C)S[C@@H]2[C@H](NC(=O)Cc3ccccc3)C(=O)N2[C@H]1C(=O)O,inhibition,[1],18.9%
same,score,[2],1.32
same,rescue above control,[3],-0.92
same,cytochrome c release ratio,[4],0.98
same,inhibition of aggregation,[5],16.8%
same,glutamate uptake change,[6],6.9%
same,inclusion score,[7],2
same,aggregation suppression score,[8],1.3
same,survival,[17],5.08 (inactive)
same,parasite load remaining,[10],73.8% (inactive) and 85.4% (inactive) and 69.6% (inactive)
same,viability,[10],70.9% and 69.6% and 97.7%
same,inhibition,[11],1.35% (inactive)
same,red/green cell ratio (normalised),[12],1.11 (inactive)
same,normalised cell number,[12]; [20],0.85
same,normalised cell number,[12]; [21],0.94
same,fold change,[13]; [22],0.959 (inactive) and 0.873 (inactive)
same,fold change,[13]; [23],0.53 and 0.733
same,cell count,[13]; [24],9610 and 11500
same,cell count,[13]; [25],10000 and 13200
same,z-score,[18]; [26],-1.02 (inactive)
same,z-score,[18]; [27],-0.0384
same,remaining NAD,[19],10 nM (inactive)
same,luciferase signal,[15],108 AU (inactive)
Cc1cc(/C=C/c2ccc3cc(N(C)C)ccc3[n+]2C)c(C)n1-c1ccccc1,inhibition,[1],21.2%
same,score,[2],-2.18
same,rescue above control,[3],0
same,cytochrome c release ratio,[4],0.75
same,inhibition of aggregation,[5],-12.8%
same,glutamate uptake change,[6],-15.7%
same,aggregation suppression score,[8],-0.227
same,parasite load remaining,[10],0.35% (inactive) and 0.64% (inactive)
same,viability,[10],46.6% and 62.4%
same,inhibition,[11],5.46% (inactive)
same,red/green cell ratio (normalised),[12],2.7 (active)
same,normalised cell number,[12]; [20],0.4
same,normalised cell number,[12]; [21],1.08
same,fold change,[13]; [22],1.07 (inactive)
same,fold change,[13]; [23],0.697
same,cell count,[13]; [24],1790
same,cell count,[13]; [25],1670
same,remaining NAD,[19],10 nM (inactive)
same,luciferase signal,[15],28 AU (inactive)
